Source: PubChem BioAssay AID1345085 (National Center for Advancing Translational Sciences (NCATS), 2018)
Inconclusive results are not listed. Where a call stands in place of a potency, no number is given. Calls of active or inactive are those of the source. Calls follow the shape of the dose curve; as a rule, active = well fitted cell-killing curve with a large enough effect; inconclusive = small, poorly fitted or top-dose-only effect, or effect the other way; inactive = no such curve, though single readings can be large or run the other way.

Test system: CASKI
Experiment: Confirmatory qHTS for gynecologic anti-cancer compounds from libraries of approved drugs and bioactive compounds; also: nearly all actives have a fitted effect of over 55% in size
Details: gynecologic cancer cell panel viability, ATPlite luminescence, 48 h; series mostly up to 57.6 µM
Outline: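 ATPlite luminescence read-out of cell viability; IC50 from 11-point 1:3 titrations, 57.5 uM to 0.977 nM, 48 h compound exposure at 37 C, 5% CO2. Cells seeded at 1,000/well 16 h before dosing.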
Potency is read from the fitted curve at half-maximal effect.

SMILES: CCOc1ccccc1-n1c(C(C)N2CCN(C(=O)COc3ccc(Cl)cc3)CC2)nc2ccccc2c1=O (centres undefined)
- Potency: inactive

SMILES: CCC(=O)O[C@H]1CC[C@H]2[C@@H]3CCC4=CC(=O)CC[C@]4(C)[C@H]3CC[C@]12C
- Potency: inactive

SMILES: C=C(C)[C@H]1Cc2c(ccc3c2O[C@@H]2COc4cc(OC)c(OC)cc4[C@@H]2C3=O)O1
- Potency: 0.109 µM (active)

SMILES: O=C(O)Cc1ccccc1
- Potency: inactive

SMILES: C/C=C(/C)C(=O)O[C@H]1C(C)=C2[C@H]([C@@H]1OC(=O)CCCCCCC)[C@@](C)(OC(C)=O)C[C@H](OC(=O)CCC)[C@@]1(O)[C@H]2OC(=O)[C@@]1(C)O
- Potency: 34.3 µM (active)

SMILES: Cc1sc2c(c1C)C(c1ccc(Cl)cc1)=NC(CC(=O)OC(C)(C)C)c1nnc(C)n1-2 (centres undefined)
- Potency: 7.69 µM (active)

SMILES: CCN1CCN(C(=O)Cc2ccc(Nc3ncc(F)c(Nc4ccc(C(=O)Nc5ccccc5Cl)cc4)n3)cc2)CC1
- Potency: inactive

SMILES: C[C@]12CC[C@H]3[C@@H](CCC4=CC(=O)CC[C@@H]43)[C@@H]1CC[C@@H]2OC(=O)CCc1ccccc1
- Potency: inactive

SMILES: C[C@H]1CCC/C=C/C2C[C@H](O)C[C@H]2[C@H](O)/C=C/C(=O)O1 (some centres undefined)
- Potency: 0.611 µM (active)
